Laboratory results: PubChem BioAssay AID1851 (National Center for Advancing Translational Sciences (NCATS), 2009)
“And” between values parts separate entries of the source, which are not always exact repeats. Equal entries are not always repeated. In all, about 16,000 compounds went through this assay and about 5,800 (36%) were called active. Inconclusive results (about 23%) are left out. The call rests on the fitted dose curve; in most records, active means well fitted curve in the direction sought with a large enough effect; inconclusive means small, poorly fitted or top-dose-only effect, or effect the other way; inactive means no such curve, though single readings can be large or run the other way. Some of the results follow.

molecular target: Cytochrome P450 2C19 (Homo sapiens) (UniProt P33261); test: Cytochrome panel assay with activity outcomes; conditions: recombinant CYP, pro-luciferin dealkylation, luminescence, p450-cyp2c19; series mostly up to 57.1 µM; activity, negative = inhibition: at the top concentration
On the % scale 0 is the no-effect control and ±100 the full control effect.

Chain of Cytochrome P450 2C19 (Homo sapiens) (P33261 whole entry, looked up): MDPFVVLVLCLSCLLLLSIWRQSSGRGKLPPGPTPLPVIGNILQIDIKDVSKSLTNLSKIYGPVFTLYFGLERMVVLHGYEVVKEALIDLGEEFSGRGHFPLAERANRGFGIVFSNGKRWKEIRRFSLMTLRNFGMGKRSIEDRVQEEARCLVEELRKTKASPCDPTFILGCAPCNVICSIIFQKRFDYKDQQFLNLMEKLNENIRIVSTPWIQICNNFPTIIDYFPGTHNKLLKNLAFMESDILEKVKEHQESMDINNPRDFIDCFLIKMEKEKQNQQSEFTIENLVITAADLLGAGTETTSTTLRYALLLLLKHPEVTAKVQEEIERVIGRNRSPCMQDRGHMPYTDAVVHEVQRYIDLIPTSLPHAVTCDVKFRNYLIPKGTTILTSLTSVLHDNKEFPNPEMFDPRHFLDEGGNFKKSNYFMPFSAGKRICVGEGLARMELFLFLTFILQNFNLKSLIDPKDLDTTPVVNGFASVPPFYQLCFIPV

Row | Structure (SMILES) | activity, negative = inhibition | AC50
1 | COc1ccc(-c2cc([C@H](O)[C@@H]3CCCCN3)c3ccccc3n2)cc1 |  | 3.98 µM (active)
2 | O=C(C1CCCN(S(=O)(=O)c2cccc3nsnc23)C1)N1CC=C(c2ccccc2)CC1 (centres undefined) |  | 2.51 µM (active)
3 | C/C(CCN1CCCc2nc(C)c(C)cc21)=N\OC[C@@H](C)[C@H](OCc1ccccc1)C(C)C | -29.2% [at 11.4 µM] (inactive) | 
4 | CCOC(=O)CSc1nnc(CSc2nc3sc4c(c3c(=O)[nH]2)CCCC4)n1-c1ccccc1 |  | 2.51 µM (active)
5 | CC1=NN(c2ccc(F)cc2)C(=O)C1C(c1cccc(O)c1)c1c(C)[nH]n(-c2ccc(F)cc2)c1=O (centres undefined) |  | 17.8 µM (active)
6 | Cc1ccc(CS(=O)(=O)CCC(=O)NCCCN2CCCC2=O)cc1 | 54.4% (inactive) | 
7 | N=C(N)SCCc1ccc(OCc2ccc([N+](=O)[O-])cc2)cc1 | -11.6% (inactive) | 
8 | OC[C@H]1O[C@H](n2cnc3c(NC4CCCC4)nc(Cl)nc32)[C@@H](O)[C@@H]1O | 4.34% (inactive) | 
9 | c1ncc(-c2ccc3c(c2)OCO3)c(NCCc2cnc[nH]2)n1 |  | 0.0398 µM (active)
10 | CCS(=O)(=O)c1ccc2c(c1)N(S(C)(=O)=O)CC(C(=O)NCCOC)O2 (centres undefined) | -18.7% (inactive) | 
11 | Cc1noc(C)c1-c1nccc(N(C)C)n1 | -28.6% (inactive) | 
12 | Cc1ccccc1Cn1nc(C)c(NC(=O)c2sc3ccccc3c2Cl)c1C |  | 14.1 µM (active)
13 | O=S(=O)(c1ccccc1)N1CCC2(CCCN(Cc3ccncc3)C2)CC1 |  | 0.316 µM (active)
14 | Cc1ccc(S(=O)(=O)N[C@H]2COC(=O)CC=C[C@@H](C)[C@H]3C=C[C@H](O)[C@@H](COC(=O)CC=C[C@H]2C)O3)cc1 | 14.2% [at 11.4 µM] (inactive) and 5.29% [at 11.4 µM] (inactive) | 
15 | CCOC(=O)N/N=C1/C[C@@H](O)[C@@H](O)[C@@H]2[C@@H]3C(=O)N(CC)C(=O)[C@H]3CC[C@H]12 | -7.53% [at 11.4 µM] (inactive) | 
16 | CCNc1ncc2nc(-c3cn(C)c4ccccc34)c(=O)n(Cc3cccc(OC)c3)c2n1 | -30.7% (inactive) | 
17 | Cc1ccc(OCC(=O)Nc2ccccc2N2CCOCC2)c(C)c1 |  | 3.98 µM (active)
18 | CCOC(=O)CSc1cc(=O)n(C)c2cc(Cl)ccc12 |  | 4.47 µM (active)
19 | CCCCCCCCCCCCCCCCCCNC(=O)OC[C@@H](COP(=O)([O-])OCC[n+]1ccsc1)OC | 4.66% (inactive) | 
20 | O=C1C2C3c4ccccc4C(c4ccccc43)C2C(=O)N1c1nc(-c2ccccc2)cs1 (centres undefined) |  | 1.78 µM (active)
21 | Cc1cc(C)c(S(=O)(=O)N2CCCCC2)c(C)c1N(C)S(=O)(=O)c1ccccc1 |  | 2.51 µM (active)
22 | N[C@H](C(=O)O)[C@@H]1[C@@H](C(=O)O)C1(F)F | -41.1% (inactive) | 
23 | O=S(=O)(CC(O)COc1ccccc1Cl)c1ccccc1 (centres undefined) |  | 7.08 µM (active)
24 | CCCSC1=C(C#N)C(c2cccnc2)C(C(=O)OCC)=C(c2ccccc2)N1 (centres undefined) |  | 14.1 µM (active)
25 | Cc1ccc[n+](CC(=O)c2cc3ccccc3oc2=O)c1 | -0.3% (inactive) | 

Row | Structure (SMILES) | activity, negative = inhibition | AC50
26 | COc1ccc(N2CCN(C(=O)CSc3nnc4c5cc(C)ccc5n(C)c4n3)CC2)cc1 |  | 1 µM (active)
27 | Cc1nc(NC(=O)c2ccccc2)sc1-c1csc(Nc2ccc(Cl)cc2Cl)n1 |  | 0.355 µM (active)
28 | O=C(O)CCCCCn1c(SCC(=O)N2CCCC2)nc2ccsc2c1=O | 16.5% (inactive) | 
29 | O=C1C2CCCN2C(c2ccc(F)cc2)N1c1nccs1 (centres undefined) |  | 14.1 µM (active)
30 | CCOC(=O)c1cc(C(=O)OCC)cc(-n2cc(O)c(C(=O)OCC)n2)c1 |  | 14.1 µM (active)
31 | CCn1c(SCc2nc3ccccc3[nH]2)nnc1-c1ccc(OC)cc1 |  | 2.51 µM (active)
32 | COc1cc(/C=N/NC(=O)c2cccnc2)ccc1OC(=O)c1ccc2c(c1)OCO2 | -16.9% (inactive) | 
33 | COc1cccc(-c2nnc3n2N=C(C(C)(C)C)CS3)c1 |  | 2.82 µM (active)
34 | Cc1occc1C(=O)NNC(=O)Cc1ccccc1 |  | 10 µM (active)
35 | CCOC(=O)N/N=C1/C[C@@H](O)[C@@H](O)[C@@H]2[C@@H]3C(=O)N(Cc4ccccc4)C(=O)[C@H]3CC[C@H]12 | 10.9% [at 11.4 µM] (inactive) | 
36 | CN(C)c1ccc(-c2cncnc2Nc2ccc(F)cc2)cc1 |  | 0.794 µM (active)
37 | Cc1ccccc1N1CCN(S(=O)(=O)C[C@@]23CC[C@H](C[C@H]2NC(=O)[C@@H](N)CCS(C)(=O)=O)C3(C)C)CC1 | -31.2% (inactive) | 
38 | Cc1nc2ccccn2c1/C(O)=C1\C(=O)C(=O)N(CCCn2ccnc2)C1c1ccncc1 (centres undefined) | -21.1% (inactive) | 
39 | CC(C)CO/N=C1/C[C@@H](O)[C@@H](O)[C@@H]2[C@@H]3C(=O)N(Cc4ccc5c(c4)OCO5)C(=O)[C@H]3CC[C@H]12 |  | 3.98 µM (active)
40 | N#C/C(=C\c1ccc(O)c(O)c1)C(=O)c1ccc(O)c(O)c1 |  | inactive
41 | COC(=O)c1ccc(Oc2cc(C)nc(-n3nc(C)cc3C)n2)cc1 |  | 7.94 µM (active)
42 | Cc1cccc(CNc2ncnc3ccc(-c4ccc5c(c4)OCO5)cc23)c1 |  | 5.01 µM (active)
43 | S=C(S)O[C@@H]1C[C@@H]2C[C@H]1[C@@H]1CCC[C@H]21 |  | 15.8 µM (active)
44 | COc1cccc(N2CCN(C(=S)Nc3cccc(C)c3)CC2)c1 |  | 7.94 µM (active)
45 | CC(C)Nc1cc(C(F)(F)F)nc(-c2ccccn2)n1 | -40.7% (inactive) | 
46 | CCOC(=O)C(C)Sc1nnc(CNC(=O)c2ccc(OC)cc2)n1C1CCCCC1 (centres undefined) |  | 5.01 µM (active)
47 | O=C1CCCC=C1[C@H](O)c1ccc([N+](=O)[O-])cc1 | -22% [at 11.4 µM] (inactive) | 
48 | CC(=O)OC[C@H]1O[C@@H](O/N=C(\C)CCN2CCCCc3nc(C)c(C)cc32)[C@H](OC(C)=O)[C@@H](OC(C)=O)[C@H]1OC(C)=O | -0.342% [at 11.4 µM] (inactive) | 
49 | COc1ccc2[nH]cc(CCNc3cc(-c4ccccc4C)ncn3)c2c1 |  | 7.94 µM (active)
50 | COC(=O)CSc1cc(C(F)(F)F)nc(-c2ccccn2)n1 | -4.93% (inactive) | 

Row | Structure (SMILES) | activity, negative = inhibition | AC50
51 | N#CC1=C(SCC(N)=O)NC2=C(C(=O)c3ccccc32)C1c1ccc(Cl)cc1 (centres undefined) |  | 3.98 µM (active)
52 | CN(C)/C=N/c1ncc(C(=O)c2ccc3ccccc3c2)s1 |  | 14.1 µM (active)
53 | CNC(=S)NNC(=O)COc1ccccc1C | -29% (inactive) | 
54 | COc1ccccc1-c1nc(NCCN2CCOCC2)c2ccccc2n1 | -25.8% (inactive) | 
55 | Cc1nc2cnc(Nc3ccccc3)nc2n(Cc2cccs2)c1=O | -26.1% (inactive) | 
56 | CCCN1C[C@H](CSC)C[C@H]2c3cccc4[nH]cc(c34)C[C@@H]21 | -6.92% [at 25.6 µM] (inactive) | 
57 | Nc1nccc(Nc2ccc(S(N)(=O)=O)cc2)n1 | -11.8% [at 11.4 µM] (inactive) | 
58 | Cc1c(-n2cc(C(=O)c3cc(Cl)ccc3O)cc(C#N)c2=O)c(=O)n(-c2ccccc2)n1C |  | inactive
59 | O=C(O)CCC(O)=C1S(=O)(=O)OCCOS1(=O)=O | 3.76% [at 11.4 µM] (inactive) | 
60 | N#Cc1cccc(-c2cc(-n3ccnc3)ncn2)c1 |  | 0.158 µM (active)
61 | COc1ccc(C(=O)Nc2ccc3c(c2)nc(CN2CCN(C(C)=O)CC2)n3C)cc1 | 2.91% (inactive) | 
62 | COc1cc(OC)c2c(c1Cl)O[C@@]1(C2=O)[C@H](C)CC(=O)C[C@@H]1OC |  | inactive
63 | C=CCn1c(=O)c2c(nc(-c3ccc(S(=O)(=O)O)cc3)n2C)n(C)c1=O |  | inactive
64 | CN(C)CN1CSC(=S)N(CN(C)C)C1 |  | 3.16 µM (active)
65 | C[C@]12CC[C@H]3c4ccc(O)cc4CC[C@@H]3[C@H]1C/C(=N/O)[C@H]2O | 27.1% [at 11.4 µM] (inactive) | 
66 | O=C(CCN1CCc2ccccc2C1)Nc1ccc(F)cc1 |  | 7.94 µM (active)
67 | c1ccc(-c2nnc(SCc3nc4ccccc4[nH]3)n2Cc2ccco2)cc1 |  | 2.51 µM (active)
68 | O=c1c2ccccc2c(-c2ccccc2)nn1-c1ccc(Cl)c(Cl)c1 |  | 2.51 µM (active)
69 | CCCCCOC(=O)CSc1nnc(-c2ccccc2)c(=O)[nH]1 |  | 8.91 µM (active)
70 | Cc1[nH]n2c(=O)c3c(nc2c1-c1cccc2ccccc12)CCC3 |  | 8.91 µM (active)
71 | CCOC(=O)N/N=C1/C[C@@H](O)[C@@H](O)[C@@H]2[C@@H]3C(=O)N([C@@H](C)c4ccccc4)C(=O)[C@H]3CC[C@H]12 | 12.9% [at 11.4 µM] (inactive) | 
72 | N#Cc1ccccc1Sc1ccccc1N |  | 2.82 µM (active)
73 | C[C@H]1CN(CCO)CCN1c1ccccc1 | 34.1% [at 11.4 µM] (inactive) | 
74 | C=CC[C@@H]1C=C[C@@H](O/N=C(/C)CCC(=O)OC[C@@H]2O[C@H](C#Cc3ccccc3)C=C[C@@H]2Oc2ccc(C)cc2)[C@@H](CO)O1 | -42.3% [at 11.4 µM] (inactive) | 
75 | COc1ccccc1COC(=O)Nc1c(C)nn(C)c1Cl |  | 3.55 µM (active)

Row | Structure (SMILES) | activity, negative = inhibition | AC50
76 | N#Cc1cccc(NC(=O)N2CCCC3(CCN(C(=O)c4cc(C(F)(F)F)cc(C(F)(F)F)c4)CC3)C2)c1 | -40.9% (inactive) | 
77 | CN(C)CCNS(=O)(=O)N(C)C | 0.116% [at 11.4 µM] (inactive) | 
78 | CCc1ccc(C(C(=O)NCc2ccc(OC)cc2)N(CCOC)C(=O)Cc2cccs2)cc1 (centres undefined) |  | 5.62 µM (active)
79 | O=c1cc(-c2ccccc2)oc2cc(O)c(O)c(O)c12 | -2.25% (inactive) | 
80 | Nc1cc(=O)[nH]c(SCC(=O)Nc2ccc(S(=O)(=O)N3CCOCC3)cc2)n1 | 25.5% (inactive) | 
81 | Cc1ccccc1CSc1nnc(-c2cccs2)n1Cc1ccco1 |  | 1.41 µM (active)
82 | Nc1nc(N)c(CCCCc2ccccc2)c(N)n1 | -22.9% [at 11.4 µM] (inactive) | 
83 | Cc1nn(-c2ccc(Cl)cc2)c2sc(C(=O)c3c(N)n(C)c(=O)n(C)c3=O)cc12 | -25.1% (inactive) | 
84 | CC(C)=CCC/C(C)=C/CO/N=C1/C[C@@H](O)[C@@H](O)[C@@H]2[C@@H]3C(=O)N(Cc4ccc5c(c4)OCO5)C(=O)[C@H]3CC[C@@H]12 | 17.2% [at 11.4 µM] (inactive) | 
85 | Cc1cccc(NC(=S)NNC(=O)c2csc3c2CCCC3)c1 |  | 10 µM (active)
86 | O=C(N/N=C1/C[C@@H](O)[C@@H](O)[C@@H]2[C@@H]3C(=O)N(Cc4ccccc4)C(=O)[C@H]3CC[C@H]12)OCc1ccccc1 | 0.945% [at 11.4 µM] (inactive) | 
87 | N[C@@H](Cc1c[nH]c2ccc([N+](=O)[O-])cc12)C(=O)O | 34.9% [at 11.4 µM] (inactive) | 
88 | c1ccc2c(CSCCc3ccncc3)cccc2c1 |  | 0.0794 µM (active)
89 | C[C@@H](C(=O)NCc1ccccn1)[C@H]1C[C@]1(C)[C@H](NC(=O)OCc1ccccc1)c1ccccc1 |  | 2 µM (active)
90 | N=C(N)SCCSC(=N)N | 2.37% [at 11.4 µM] (inactive) | 
91 | Nc1cccc(OCc2nc(N)nc(N)c2-c2ccc(Cl)cc2)c1 | -6.77% [at 11.4 µM] (inactive) | 
92 | COc1cccc(Nc2ncc3nc(C)c(=O)n(CCc4ccccc4)c3n2)c1 | -33.4% (inactive) | 
93 | CS(=O)(=O)N1CCC[C@@]2(CCN(C(=O)Nc3cccc(C#N)c3)C2)C1 | 26.6% (inactive) | 
94 | COc1ccc(C(=O)COC(=O)c2ccc(NC(=O)c3ccccc3)cc2)cc1 | -6.93% (inactive) | 
95 | COc1cccc(/C(O)=C2/C(=O)C(=O)N(c3cc(C)on3)C2c2cccs2)c1 (centres undefined) | -29.5% (inactive) | 
96 | N#Cc1c(-c2ccc3c(c2)OCO3)ccn2nc(-c3cccc(C(F)(F)F)c3)nc12 |  | 2.51 µM (active)
97 | Cc1nn(-c2ccccc2)c(Cl)c1/C=N/NC(=O)c1ccco1 |  | 15.8 µM (active)
98 | COc1cccc(-c2cc(NCc3cccnc3)ncn2)c1 |  | 10 µM (active)
99 | O=C1C2Sc3[nH]c(=O)sc3C(c3ccccc3)C2C(=O)N1c1ccc(Cl)cc1 (centres undefined) |  | 2.82 µM (active)
